{"source": "the supplement of paper PMC12582362", "note": "Structures can show the parent of a compound that is named as a salt. Screen size: about 1,500 compounds; about 30 (2%) showed activity. Many of the other results were omitted from the sample, so actives are more common in it than they were. Unmarked numbers belong to inactive results.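 How the source made its calls: active = robust z-score below -2; a few such results were not called.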"}
{"system": "optoTopBP1 Flp-In 293 T-REx (HEK293) cells", "experiment": "light-induced TopBP1 condensate (nuclear foci) count, plate-normalised robust z-score vs non-control wells; higher = more TopBP1 condensates (negative = condensation inhibitor), active = hit call of the paper", "conditions": "10 µM; incubation time 2 h"}
{"smiles": "COc1cc([C@@H]2c3cc4c(cc3[C@H](O)[C@H]3COC(=O)[C@H]23)OCO4)cc(OC)c1OC", "note": "[Podophyllotoxin]", "light-induced TopBP1 condensate (z-score)": "-2.43 (active)"}
{"smiles": "O=C([O-])c1ccccc1-c1c2cc(Br)c(=O)cc-2oc2[c]([Hg+])c([O-])c(Br)cc12.[Na+].[Na+].[OH-]", "note": "[Merbromin]", "light-induced TopBP1 condensate (z-score)": -0.221}
{"smiles": "C[CH2][Hg][S]c1ccccc1C(=O)[O-].[Na+]", "note": "[Thimerosal]", "light-induced TopBP1 condensate (z-score)": "-8.21 (active)"}
{"smiles": "C[N+]1(C)[C@@H]2CC[C@H]1C[C@@H](OC(=O)C(CO)c1ccccc1)C2", "note": "(stereo not given in full) [Methylatropine nitrate]", "light-induced TopBP1 condensate (z-score)": -0.568}
{"smiles": "CC(=O)O[C@H]1CC[C@@]2(C)C(=CC[C@@H]3[C@@H]2CC[C@]2(C)C(=O)CC[C@@H]32)C1", "note": "[Dehydroisoandosterone 3-acetate]", "light-induced TopBP1 condensate (z-score)": -0.674}
{"smiles": "COc1cc2c(c(OC)c1OC)-c1ccc(OC)c(=O)cc1[C@@H](NC(C)=O)CC2", "note": "[Colchicine]", "light-induced TopBP1 condensate (z-score)": -1.18}
{"smiles": "CN1C(=O)COc2c(C(=O)NC3CN4CCC3CC4)cc(Cl)cc21", "note": "(stereo not given) [Azasetron hydrochloride]", "light-induced TopBP1 condensate (z-score)": 0.519}
{"smiles": "C#C[C@]1(O)CC[C@H]2[C@@H]3CCC4=CC(=O)CCC4=C3C=C[C@@]21CC", "note": "[Gestrinone]", "light-induced TopBP1 condensate (z-score)": 0.545}
{"smiles": "C[C@]12CC[C@@H](O)C[C@H]1CC[C@@H]1[C@@H]2CC[C@]2(C)C(=O)CC[C@@H]12", "note": "[3-alpha-Hydroxy-5-beta-androstan-17-one]", "light-induced TopBP1 condensate (z-score)": -0.529}
{"smiles": "CC(=O)O[C@H]1C[C@H](O[C@H]2[C@@H](O)C[C@H](O[C@H]3[C@@H](O)C[C@H](O[C@H]4CC[C@@]5(C)[C@H](CC[C@@H]6[C@@H]5C[C@@H](O)[C@]5(C)[C@@H](C7=CC(=O)OC7)CC[C@]65O)C4)O[C@@H]3C)O[C@@H]2C)O[C@H](C)[C@H]1O[C@@H]1O[C@H](CO)[C@@H](O)[C@H](O)[C@H]1O", "note": "[Lanatoside C]", "light-induced TopBP1 condensate (z-score)": -1.56}
{"smiles": "C[C@]12CC[C@@H](O)C[C@@H]1CC[C@@H]1[C@@H]2CC[C@]2(C)C(=O)CC[C@@H]12", "note": "[Androsterone]", "light-induced TopBP1 condensate (z-score)": 0.981}
{"smiles": "COc1ccc(CCN)cc1OC", "note": "[Homoveratrylamine]", "light-induced TopBP1 condensate (z-score)": -1.31}
{"smiles": "CC(=O)NC1CCSC1=O", "note": "(racemic) [N-Acetyl-DL-homocysteine Thiolactone]", "light-induced TopBP1 condensate (z-score)": -0.247}
{"smiles": "C[C@]12CC[C@H](O)C[C@H]1CC[C@@H]1[C@@H]2CC[C@]2(C)[C@@H](C3=CC(=O)OC3)CC[C@]12O", "note": "[Digitoxigenin]", "light-induced TopBP1 condensate (z-score)": "-2.06 (active)"}
{"smiles": "C[C@]12CC[C@H](O)C[C@H]1CC[C@@H]1[C@@H]2C[C@@H](O)[C@]2(C)[C@@H](C3=CC(=O)OC3)CC[C@]12O", "note": "[Digoxigenin]", "light-induced TopBP1 condensate (z-score)": "-2.51 (active)"}
{"smiles": "CO[C@]12C[C@@H](COC(=O)c3cncc(Br)c3)CN(C)[C@@H]1Cc1cn(C)c3cccc2c13", "note": "[Nicergoline]", "light-induced TopBP1 condensate (z-score)": -0.703}
{"smiles": "CC(CCc1ccccc1)NC(C)C(O)c1ccc(O)cc1", "note": "(stereo not given) [Nylidrin]", "light-induced TopBP1 condensate (z-score)": 0.555}
{"smiles": "C[C@]12CC[C@H](O)C[C@@H]1CC[C@@H]1[C@@H]2CC[C@]2(C)C(=O)CC[C@@H]12", "note": "[Epiandrosterone]", "light-induced TopBP1 condensate (z-score)": -0.588}
{"smiles": "C[C@]12CC[C@H]3[C@@H](CCC4=CC(=O)CC[C@@H]43)[C@@H]1CC[C@@H]2O", "note": "[Nandrolone]", "light-induced TopBP1 condensate (z-score)": 2.28}
{"smiles": "C[C@]12CCC(=O)C=C1C=C[C@@H]1[C@@H]2CC[C@@]2(C)[C@H]1CC[C@@]2(O)CCC(=O)O", "note": "[Canrenoic acid potassium salt]", "light-induced TopBP1 condensate (z-score)": 1.33}
